# Compounds with a hit are over-represented: about 1.1% of the library has one in this group of screens.
# RGS4 inh – inhibitors of human regulator of G protein signaling 4 | Transcreener GDP fluorescence polarization, RGS4-accelerated GTP hydrolysis | P49798 | hit rate 0.039% among 390,000 | AID 504845 | Potency, µM (series often up to 114 µM), without a hit: at the top dose activity change, negative = inhibition, most hits filed as inhibitors; also: nearly all actives have a fitted effect of over 75% in size
#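 MLSMR compounds (23 nl, pin-transferred) preincubated 10 min at room temperature with a 500nM (2x) first reagent, then RGS4 at 900nM (2x) plus Transcreener GDP mix added; fluorescence polarization (620/688 nm) read before and after 90 min at 30 °C.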
# TrxR1 inh – rat TrxR1 inhibition | recombinant rTrxR1, NADPH fluorescence consumption, selenite substrate | Potency, µM (series often up to 114 µM), without a hit: top-dose activity change, negative = inhibition, usual class: inhibitors | hit rate 1% among 390,000; also: nearly all actives have a fitted effect of over 65% in size
# Target sequence (O89049 whole entry, looked up): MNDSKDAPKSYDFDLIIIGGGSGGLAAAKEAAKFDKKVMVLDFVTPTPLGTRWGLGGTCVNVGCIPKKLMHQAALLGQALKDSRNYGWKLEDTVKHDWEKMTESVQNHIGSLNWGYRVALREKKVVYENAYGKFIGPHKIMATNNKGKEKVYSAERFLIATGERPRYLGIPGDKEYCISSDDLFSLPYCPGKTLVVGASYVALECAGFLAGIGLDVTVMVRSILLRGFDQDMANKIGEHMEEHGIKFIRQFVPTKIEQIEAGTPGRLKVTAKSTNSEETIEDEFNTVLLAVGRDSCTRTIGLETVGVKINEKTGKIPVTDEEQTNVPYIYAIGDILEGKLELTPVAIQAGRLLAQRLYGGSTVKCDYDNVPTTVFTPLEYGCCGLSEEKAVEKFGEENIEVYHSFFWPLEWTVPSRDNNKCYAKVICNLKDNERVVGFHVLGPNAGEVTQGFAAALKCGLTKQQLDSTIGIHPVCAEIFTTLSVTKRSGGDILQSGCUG
#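 Rat TrxR1 (90 nM in the dispensed reagent) was pre-reduced with 400 uM NADPH for 5 min at room temperature, then incubated with compound for 15 min. After 400 uM selenite was added, NADPH fluorescence (Ex 340/Em 450 nm) was followed for 8 min.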
# Eya2 inh – inhibitors of human Eya2 phosphatase activity | O00167 | recombinant Eya2, OMFP fluorescence dephosphorylation (OMFP is methylfluorescein phosphate) | Potency, µM (series often up to 76.9 µM), without a hit: at the top dose activity, negative = inhibition, hits mostly inhibitors | hit rate 0.006% among 330,000
#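 Eya2 (0.2 uM) preincubated 10 min at ambient with compound, then OMFP substrate added at 50 uM; 10 min reaction in 50 mM HEPES pH 7.5, 50 mM NaCl, 5 uM MgCl2, 0.05% BSA, 1 mM DTT. Fluorescence read at Ex 485/Em 525 nm.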
# mIDH1 inhibitor – blocks human mutant IDH1 R132H enzyme | hit rate 0.093% among 390,000 | AID 602179 | IDH1-R132H enzyme, NADPH consumption, diaphorase/resazurin fluorescence | Potency, µM (series often up to 76.6 µM), inactives show at the highest dose activity change, negative = inhibition, usual class: inhibitors; also: nearly all actives have a fitted effect of over 65% in size
#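 IDH1-R132H (0.5 ug/mL dispensed) in pH 7.5 Tris buffer was preincubated 30 min with compound, then given a substrate mix of 0.016 mM NADPH and 2 mM alpha-KG for 80 min at room temperature; remaining NADPH was read by diaphorase/resazurin fluorescence.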
# TrxR1 substrate – rat thioredoxin reductase 1 substrate activity; O89049; purified TrxR1 substrate turnover, NADPH consumption readout; Potency, µM (highest dose often 114 µM), inactives show top-dose activity change, negative = substrate turnover; hit rate 0.01% among 390,000; AID 588456; also: nearly all actives have a fitted effect of over 50% in size
#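 Rat TrxR1, dispensed at 90 nM, was prereduced with 400 uM NADPH (final) for 5 min at ~22 deg C, then incubated with compound 15 min before 400 uM selenite. A first-read NADPH fluorescence drop versus no-compound background flagged substrates.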
# * marks the source's active call; other numbers are inactive results; ? = inconclusive; . = not tested or not shown; [ ] = another dose, or the depositor's remark. Calls follow the shape of the dose curve; as a rule, active = well fitted curve in the direction sought with a large enough effect; inconclusive = small, poorly fitted or top-dose-only effect, or another doubt; inactive = no such curve, though single readings can be large; an effect the other way counts as inactive or inconclusive. % is scaled to controls: 0 for no effect and ±100 for the full control effect; potency is read from the fitted curve at half-maximal effect.
SMILES,RGS4 inh,TrxR1 inh,Eya2 inh,mIDH1 inhibitor,TrxR1 substrate
C=C1C(=O)[C@@]23[C@H](O)C[C@@H]4C(C)(C)CC[C@H](O)[C@]4(C)[C@@H]2C[C@H](O)[C@@H]1[C@H]3O,-48%,16µM*,7%,4%,7%
COc1cccc(NC(=S)NC(=O)/C=C/c2ccco2)c1,-53%,-31%[57.1 µM],3%,1%,6%[57.1 µM]
C#CC(=O)N(c1ccc(OC)c(OC)c1)C(C(=O)NC1CCCC1)c1cccs1 (stereo unspecified),7%,3.2µM*,-6%,3%,1%
CCOc1ccc(C(c2c(O)nc(SC)n(C)c2=O)c2c(O)nc(SC)n(C)c2=O)cc1,?,8.9µM*,23%,2%,9%
Cc1ccc(-c2nn(-c3ccccc3)cc2C2SCC(=O)N2Cc2ccccc2)o1 (stereo unspecified),?,56µM*,-34%,0%,14%
CCCSc1ncc(Cl)c(C(=O)N(Cc2ccccc2)c2ccc(OC)cc2)n1,-21%,26%,.,.,2%
O=C(Nc1ccccc1)c1nc(S(=O)(=O)Cc2ccccc2F)ncc1Cl,.,?,.,.,9%
O=C(/C=C/c1ccco1)Nc1ccccc1C(=O)O,-28%,14µM*,11%,15%,-7%[57.1 µM]
CC(C)=CC(=O)OCC(=O)Nc1ccccc1Cl,-9%,-13%,-2%[15.4 µM],0%,-7%
Cc1snc(SCc2ccc(Cl)cc2)c1C#N,-32%,18%,-1%,-6%,-4%
CCn1cc(/C=N/NC(=O)c2ccc(C#N)cc2F)c2ccccc21,10%,9%,0%,31%,-2%
Cc1ccc(/C=C/C(=O)NCCc2ccccc2)o1,?,14µM*,-1%,1%,5%
O=C(NCc1ccco1)/C(=C\c1ccco1)NC(=O)c1ccco1,-19%,50µM*,-2%,-5%,-8%
COc1ccc(CN(C)CC(=O)Nc2ccccc2C(F)(F)F)cc1,-22%[56.9 µM],15%,-5%,11%,-5%
Cc1ccc(CNC(=O)c2cn(C3CCCCC3)c(=O)c3c2c2ccccc2n3C)o1,?,4µM*,-13%,-2%,12%
COc1ccc(N2C(=O)CC(Sc3ccccc3C(=O)O)C2=O)c([N+](=O)[O-])c1 (stereo unspecified),?,71µM*,8%,-3%,3%
O=C(Nc1nc2n(n1)C(c1ccccc1)C=C(c1ccccc1)N2)c1ccccc1 (stereo unspecified),-1%,56µM*,.,-15%,10%
C[n+]1ccc(/C=N/Nc2nc(Cl)c(C#N)c(Cl)c2Cl)cc1,5%,3.5µM*,-3%,2%,-18%
COc1ccc(OC)c(/C=N\Nc2nccs2)c1,-8%,8%,.,7%,13%
O=C1CCC(=O)N1c1ccccc1-c1ccccc1,-20%,-6%,3%,-1%,0%

# Screening data: PubChem BioAssay, National Center for Advancing Translational Sciences (NCATS)
